According to PubChem BioAssay (Tox21):
Where “and” joins values, the source holds several entries; their conditions need not be identical. Equal values may be shown once. Results filed as inconclusive are left out. The source holds several records for some structures; these can differ, active in one and inactive in another. Calls of active or inactive are those of the source. Unless noted, calls come from the whole dose curve.

Assays:
[1] = molecular target: Thyrotropin receptor (Homo sapiens) (UniProt P16473); test: qHTS assay to identify small molecule agonists of the thyroid stimulating hormone receptor (TSHR) signaling pathway (AID 1224843); note: nearly all actives have a fitted effect of over 45% in size
Sequence of Thyrotropin receptor (Homo sapiens) (P16473 whole entry, looked up): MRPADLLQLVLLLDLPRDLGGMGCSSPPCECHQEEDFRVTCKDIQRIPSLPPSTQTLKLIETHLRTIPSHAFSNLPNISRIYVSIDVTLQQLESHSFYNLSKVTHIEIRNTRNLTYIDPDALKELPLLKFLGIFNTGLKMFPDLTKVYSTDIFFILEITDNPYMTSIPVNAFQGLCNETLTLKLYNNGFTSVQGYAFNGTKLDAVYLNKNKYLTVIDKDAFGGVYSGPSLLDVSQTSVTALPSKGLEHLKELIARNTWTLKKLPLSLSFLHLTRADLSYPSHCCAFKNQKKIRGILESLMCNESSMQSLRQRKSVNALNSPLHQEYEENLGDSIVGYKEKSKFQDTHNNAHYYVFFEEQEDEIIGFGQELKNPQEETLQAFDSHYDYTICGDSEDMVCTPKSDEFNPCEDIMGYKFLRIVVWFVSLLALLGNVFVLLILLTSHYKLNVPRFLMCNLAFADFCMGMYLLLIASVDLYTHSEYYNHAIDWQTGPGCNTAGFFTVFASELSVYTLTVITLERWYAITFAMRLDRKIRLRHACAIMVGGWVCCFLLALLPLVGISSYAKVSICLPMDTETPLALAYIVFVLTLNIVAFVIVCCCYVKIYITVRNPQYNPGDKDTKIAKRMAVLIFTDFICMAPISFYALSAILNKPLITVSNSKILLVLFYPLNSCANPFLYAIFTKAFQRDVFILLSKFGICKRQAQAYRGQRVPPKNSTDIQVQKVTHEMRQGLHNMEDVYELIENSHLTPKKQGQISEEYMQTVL
Procedure, shortened: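 Using 15 concentrations per compound in triplicate, cAMP production was monitored in TSHR-HEK293 cells after 30 min compound incubation at RT; HTRF reagents followed, with fluorescence intensity recorded after 1 h.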

[2] = qHTS assay to identify small molecule agonists of the hypoxia (HIF-1) signaling pathway - cell viability counter screen (AID 1224844); note: nearly all actives have a fitted effect of over 50% in size
Procedure, shortened: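 HRE-bla ME-180; 0.5% dFBS; cpd 17 h, 37C, 5% CO2; CellTiter-Glo lum., 30 min RT, post-FRET read, same wells.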

[3] = qHTS assay to identify small molecule agonists of H2AX (AID 1224845; active = well fitted activation curve with a large enough effect in the signal ratio in the repeat runs, not every such curve was filed as active; the % refers to the signal ratio)
Procedure, shortened: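 Wild-type CHO-K1 cells plated overnight, then exposed 3 hr at 37C to compounds at 15 concentrations (0.76% DMSO). Lysed, then HTRF anti-pH2AX(S139)-cryptate/anti-H2AX-d2 detection after 24 hr at room temperature; emissions 665 and 620 nm.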

[4] = qHTS assay to identify small molecule agonists of the hypoxia (HIF-1) signaling pathway (AID 1224846; active = well fitted activation curve with a large enough effect in the signal ratio in the repeat runs, not every such curve was filed as active; the % refers to the signal ratio)
Procedure, shortened: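 Reporter induction in HRE-bla ME-180 cells is taken as agonism: cells sit 5 hrs after plating, receive compounds or DMSO only, incubate 17 hrs at 37C under 5% CO2, and are loaded with CCF4-AM for beta-lactamase FRET measurement.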

[5] = qHTS assay to identify small molecule agonists of H2AX - cell viability counter screen (AID 1224847); note: nearly all actives have a fitted effect of over 30% in size; note: potency is the fitted concentration of half-maximal effect; for activity change, negative = cytotoxicity: top concentration of the series differs between compounds
Procedure, shortened: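 For this counter screen, overnight-attached CHO-K1 cells received test compounds (15 concentrations, 0.76% DMSO final); 3 hr later at 37C, CellTiter-Glo reagent was added and luminescence recorded after 30 min at room temperature.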

[6] = qHTS assay to identify small molecule antagonists of the estrogen related receptor (ERR) signaling pathway from Tox21 library (AID 1224848; active = well fitted curve in the direction sought with a large enough effect in the repeat runs; an effect the other way counts as inactive or inconclusive; note: nearly all actives have a fitted effect of over 50% in size; note: potency is the fitted concentration of half-maximal effect)
Procedure, shortened: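 Tox21 10K compounds in DMSO tested for ERR pathway antagonism in NTP's ERR cell line; 18 h, 37 C exposure; ONE-Glo luminescence.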

[7] = qHTS assay to identify small molecule agonists of the estrogen related receptor (ERR) signaling pathway from Tox21 library (AID 1224849); conditions: ERR reporter cell line, ONE-Glo luciferase, 18 h; at 92.4 µM (top of the series) unless noted; note: nearly all actives have a fitted effect of over 15% in size
Procedure, shortened: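 Tox21 compounds tested for ERR agonism in an NTP reporter cell line: 18 h treatment at 37 C, then ONE-Glo luminescence.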

[8] = qHTS RealTime-Glo MT Cell Viability Assay in HepG2 cells - 24 hour (AID 1224867; active = well fitted curve in the direction sought with a large enough effect in the repeat runs; an effect the other way counts as inactive or inconclusive; note: nearly all actives have a fitted effect of over 50% in size)
Procedure, shortened: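 Tox21 10K library screened in qHTS format on HepG2 cells carrying RealTime-Glo reagents. Compounds were added after a 5 h preincubation, and the luminescent signal from continuous culture was measured repeatedly during 40 h treatment.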

[9] = qHTS RealTime-Glo MT Cell Viability Assay in HEK293 cells - 32 hour (AID 1224868; active = well fitted curve in the direction sought with a large enough effect in the repeat runs; an effect the other way counts as inactive or inconclusive; note: top concentration of the series differs between compounds; nearly all actives have a fitted effect of over 50% in size)
Procedure, shortened: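 Luminescence generated by NanoLuc from substrate produced by living HEK293 cells served as the viability signal. Each value reflects the reading at its stated time point during continuous 40 h compound exposure at 37 C.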

[10] = A CellTox Green Cytotoxicity Assay to monitor cytotoxicity in HEK293 cells - 0 hour (AID 1224869; active = well fitted curve in the direction sought with a large enough effect in the repeat runs; an effect the other way counts as inactive or inconclusive; note: nearly all actives have a fitted effect of over 50% in size)
Procedure, shortened: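 Tox21 screen in HEK293: membrane-impermeant cyanine dye fluoresces on binding dead-cell DNA; compound pinned 5 h post-seeding, plates held at 37 C, signal read repeatedly through 40 h.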
% is set by controls: 0 for no effect and ±100 for the full control effect.

CCO[Si](CCC1CCC2OC2C1)(OCC)OCC (configuration not stated)
inactive: Potency [1] | Potency [2] | outcome [3] | outcome [4] | Potency [5] | Potency [6] | activity change, positive = activation [7] 3.88% | Potency [8] | Potency [9] | Potency [10]

NC(=O)c1ccc([N+](=O)[O-])cc1
inactive: Potency [1] | Potency [2] | outcome [3] | outcome [4] | Potency [5] | Potency [6] | activity change, positive = activation [7] -5.69% | Potency [8] | Potency [10]

O=C(O)CCCl
inactive: Potency [1] | Potency [2] | outcome [3] | outcome [4] | Potency [5] | Potency [6] | activity change, positive = activation [7] -15.3% | Potency [9] | Potency [10]

CCCC(=O)O[C@]1(C(=O)CO)CC[C@H]2[C@@H]3CCC4=CC(=O)CC[C@]4(C)[C@H]3[C@@H](O)C[C@@]21C
inactive: Potency [1] | Potency [2] | outcome [3] | outcome [4] | Potency [5] | Potency [6] | activity change, positive = activation [7] -12.3% [at 42.5 µM] | Potency [8] | Potency [9] | Potency [10]

CC(=O)CC(C)C
inactive: Potency [1] | Potency [2] | outcome [3] | outcome [4] | Potency [5] | Potency [6] | activity change, positive = activation [7] 1.24% | Potency [8] | Potency [9] | Potency [10]

CCCCCCCCS(=O)(=O)Cl
inactive: Potency [1] | Potency [2] | outcome [3] | outcome [4] | Potency [5] | Potency [6] | activity change, positive = activation [7] 7.34% | Potency [8] | Potency [9] | Potency [10]

C1CN(CCOCCN2CCOCC2)CCO1
inactive: Potency [1] | Potency [2] | outcome [3] | outcome [4] | Potency [5] | Potency [6] | activity change, positive = activation [7] -7.8% | Potency [9] | Potency [10]

Cc1sccc1Br
inactive: Potency [1] | Potency [2] | outcome [3] | outcome [4] | Potency [5] | Potency [6] | activity change, positive = activation [7] -1.02% [at 42.5 µM] | Potency [9] | Potency [10]

CC(C)(c1ccc(O)cc1)c1ccc(O)cc1
inactive and 103 µM (active): Potency [5]
inactive: Potency [1] | Potency [2] | outcome [3] | outcome [4] | activity change, positive = activation [7] -29.8% and -30.2% | Potency [8] | Potency [10]
active: Potency [6] 30.3 µM

O=C(O)Cc1ccc(CCNS(=O)(=O)c2ccc(Cl)cc2)cc1
inactive: Potency [1] | Potency [2] | outcome [3] | outcome [4] | Potency [5] | Potency [6] | activity change, positive = activation [7] 0.244% [at 42.5 µM] | Potency [9] | Potency [10]

Cc1cccn2c(=O)c(-c3nnn[nH]3)cnc12
inactive: Potency [1] | activity change, negative = cytotoxicity [2] -2.16% [at 15.8 µM] | outcome [3] | activation [4] -0.179% [at 15.8 µM] | Potency [5] | activity, negative = inhibition [6] 7.1% [at 19 µM] | activity change, positive = activation [7] 4.72% [at 19 µM] | activity change, negative = cytotoxic [9] -0.452% [at 15.8 µM] | cytotoxicity [10] 3.94% [at 15.8 µM]

Cc1cc2c(cc1S(N)(=O)=O)S(=O)(=O)CCC2
inactive: Potency [1] | Potency [2] | outcome [3] | outcome [4] | Potency [5] | Potency [6] | activity change, positive = activation [7] 2.29% [at 42.5 µM] | Potency [8] | Potency [9] | Potency [10]

O=S(O)CO
inactive: Potency [1] | Potency [2] | outcome [3] | outcome [4] | Potency [5] | Potency [6] | activity change, positive = activation [7] 4.77% | Potency [8] | Potency [9] | Potency [10]

COC(=O)NN
inactive: Potency [1] | Potency [2] | outcome [3] | outcome [4] | Potency [5] | Potency [6] | activity change, positive = activation [7] -24.9% | Potency [8] | Potency [9] | Potency [10]

C/C=C(\C)C#N
inactive: Potency [1] | Potency [2] | outcome [3] | outcome [4] | Potency [5] | Potency [6] | activity change, positive = activation [7] 0.294% | Potency [8] | Potency [10]

CN1N=C(C(N)=O)CCC1=O
inactive: Potency [1] | Potency [2] | outcome [3] | outcome [4] | Potency [5] | Potency [6] | activity change, positive = activation [7] 0.737% [at 42.5 µM] | Potency [9] | Potency [10]

CCCCCCCCCCCCN(CCCCCCCCCCCC)CCCCCCCCCCCC
inactive: Potency [1] | Potency [2] | outcome [3] | outcome [4] | Potency [5] | Potency [6] | activity change, positive = activation [7] 5.6% | Potency [9] | Potency [10]

CCC(C)C1CCCCC1=O (configuration not stated)
inactive: Potency [1] | Potency [2] | outcome [3] | outcome [4] | Potency [5] | Potency [6] | activity change, positive = activation [7] 3.66% | Potency [9]

CCCN1CCCC[C@H]1C(=O)Nc1c(C)cccc1C
inactive: Potency [1] | Potency [2] | outcome [3] | outcome [4] | Potency [5] | Potency [6] | activity change, positive = activation [7] 6.18% [at 42.5 µM] | Potency [9] | Potency [10]

C[C@@H]1CCN(C(=O)[C@H](CCCN=C(N)N)NS(=O)(=O)c2cccc3c2NC[C@H](C)C3)[C@@H](C(=O)O)C1
inactive: Potency [1] | Potency [2] | outcome [3] | outcome [4] | Potency [5] | Potency [6] | activity change, positive = activation [7] 6.26% [at 42.5 µM] | Potency [8] | Potency [9] | Potency [10]

COC(=O)c1cc(C(=O)OC)cc(S(=O)(=O)O)c1
inactive: Potency [1] | Potency [2] | outcome [3] | outcome [4] | Potency [5] | Potency [6] | activity change, positive = activation [7] 0.501% | Potency [8] | Potency [9] | Potency [10]

CCc1cccc2c(CCO)c[nH]c12
inactive: Potency [1] | Potency [2] | outcome [3] | outcome [4] | Potency [5] | Potency [6] | activity change, positive = activation [7] 6.5% [at 42.5 µM] | Potency [8] | Potency [9] | Potency [10]

C=COCC1CCC(CO)CC1 (configuration not stated)
inactive: Potency [1] | Potency [2] | outcome [3] | outcome [4] | Potency [5] | Potency [6] | activity change, positive = activation [7] 2.36% | Potency [8] | Potency [9] | Potency [10]

Cc1c(NC(C)C)c(=O)n(-c2ccccc2)n1C
inactive: Potency [1] | Potency [2] | outcome [3] | outcome [4] | Potency [5] | Potency [6] | activity change, positive = activation [7] 0.236% [at 42.5 µM] | Potency [8] | Potency [10]

ClC(Cl)(Br)Br
inactive: Potency [1] | Potency [2] | outcome [3] | outcome [4] | Potency [5] | Potency [6] | activity change, positive = activation [7] 1.45% | Potency [8] | Potency [9] | Potency [10]

CC(C)CNCC(C)C
inactive: Potency [1] | Potency [2] | outcome [3] | outcome [4] | Potency [5] | Potency [6] | activity change, positive = activation [7] 1.17% | Potency [9]

CO[C@]12C[C@@H](COC(=O)c3cncc(Br)c3)CN(C)[C@@H]1Cc1cn(C)c3cccc2c13
inactive: Potency [1] | Potency [2] | outcome [3] | outcome [4] | Potency [5] | Potency [6] | activity change, positive = activation [7] 6.2% [at 42.5 µM] | Potency [8] | Potency [9] | Potency [10]

CC(C)(C)NCCNC(C)(C)C
inactive: Potency [1] | Potency [2] | outcome [3] | outcome [4] | Potency [5] | Potency [6] | activity change, positive = activation [7] 3.81% | Potency [8] | Potency [9] | Potency [10]

CN1CC(=O)NC1=N
inactive: Potency [1] | Potency [2] | outcome [3] | outcome [4] | Potency [5] | activity change, positive = activation [7] 4.02% [at 42.5 µM] | Potency [8] | Potency [9]

CC(C)(O)C(=O)c1ccccc1
inactive: Potency [1] | Potency [2] | outcome [3] | outcome [4] | Potency [5] | activity change, positive = activation [7] 0.982% | Potency [8] | Potency [10]

C=CCS(=O)(=O)O
inactive: Potency [1] | Potency [2] | outcome [3] | outcome [4] | Potency [5] | activity change, positive = activation [7] 4.55% | Potency [8] | Potency [9] | Potency [10]

CC(=O)c1ccccc1O
inactive: Potency [1] | Potency [2] | outcome [3] | outcome [4] | Potency [5] | Potency [6] | activity change, positive = activation [7] 0.43% | Potency [10]

COc1cc(C(=O)N2CCCCCCC2)cc(OC)c1OC
inactive: Potency [1] | Potency [2] | outcome [3] | outcome [4] | Potency [5] | activity change, positive = activation [7] 8.77% [at 42.5 µM] | Potency [8] | Potency [9]

O=C(O)COc1nn(Cc2ccccc2)c2ccccc12
inactive: Potency [1] | Potency [2] | outcome [3] | outcome [4] | Potency [5] | Potency [6] | activity change, positive = activation [7] 0.25% [at 42.5 µM] | Potency [10]

CC/C=C\CCOC(C)=O
inactive: Potency [1] | Potency [2] | outcome [3] | outcome [4] | Potency [5] | activity change, positive = activation [7] 8.11% | Potency [8]

CS(=O)(=O)O
inactive: Potency [1] | Potency [2] | outcome [3] | outcome [4] | Potency [5] | activity change, positive = activation [7] 3.34% | Potency [8] | Potency [9] | Potency [10]

Cc1ccc(C#N)cc1
inactive: Potency [1] | Potency [2] | outcome [3] | outcome [4] | Potency [5] | Potency [6] | activity change, positive = activation [7] 1.46% | Potency [9] | Potency [10]

O=C1CCCN1C1CCCCC1
inactive: Potency [1] | Potency [2] | outcome [3] | outcome [4] | Potency [5] | activity change, positive = activation [7] -1.04% | Potency [8] | Potency [9] | Potency [10]
